RE007 growth inh: qHTS Assay for Inhibitors of the HIV-1 protein Vpr; Potency, µM (top dose mostly 92.2 µM), most hits filed as inhibitors; actives 0.21% (n = 360,000); S. pombe RE007 Vpr strain, BacTiter-Glo ATP luminescence, 24 h; active = well fitted falling curve with a large enough effect; inconclusive = small, poorly fitted or top-dose-only effect; inactive = no such curve, though single readings can be large or run the other way; also: nearly all actives have a fitted effect of over 50% in size
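Fission yeast RE007 carrying one integrated HIV-1 vpr copy, seeded at OD 0.01 in PMG+AL medium with 23 nL pinned compound. Grown 24 h at 30 degrees; viability read by BacTiter-Glo luminescence after 5 min.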
Pf growth 48h: Primary qHTS for delayed death inhibitors of the malarial parasite plastid, 48 hour incubation. P. falciparum luciferase growth in erythrocytes, 48 h. Potency, µM (series often up to 28.7 µM), hits mostly inhibitors. actives 5.9% (n = 310,000). AID 504832, 2011; active = well fitted inhibition curve with a large enough effect; inconclusive = small, poorly fitted or top-dose-only effect, or another doubt; inactive = no such curve, though single readings can be large or run the other way
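Luciferase-expressing parasites in RBCs, 2% Hct / 0.1% parasitemia final; RPMI 1640 + 0.5% Albumax; 37 C, 5% CO2, one generation; luminescence read-out, lower signal = inhibition.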
SARS PLP yeast: qHTS of Yeast-based Assay for SARS-CoV PLP | actives 0.19% (n = 330,000) | Potency, µM (doses to about 32.9 µM), actives largely listed as activators | S. cerevisiae expressing SARS-CoV PLpro, growth rescue; also: nearly all actives have a fitted effect of over 55% in size
NS1 inh: qHTS Assay for Inhibitors of Influenza NS1 Protein Function; Potency, µM (top dose mostly 46.1 µM); actives 0.4% (n = 270,000); also: actives are rising curves; nearly all actives have a fitted effect of over 50% in size
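OD600 was taken as the measure of yeast growth restored by compound in an NS1-expressing S. cerevisiae strain. Cells had been washed out of glucose medium and diluted 1:100 into galactose -URA medium, pH 6.0.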
Pf growth 96h: Primary qHTS for delayed death inhibitors of the malarial parasite plastid, 96 hour incubation. P. falciparum luciferase reporter growth, 96 h. AID 504834, 2011. Potency, µM (highest dose often 28.7 µM), hits mostly inhibitors. actives 6.9% (n = 320,000); active = well fitted inhibition curve with a large enough effect; inconclusive = small, poorly fitted or top-dose-only effect, or another doubt; inactive = no such curve, though single readings can be large or run the other way
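96 h incubation, 37 C, 5% CO2, of luciferase-reporter P. falciparum-infected RBCs (2% hematocrit, 0.05% parasitemia final) with test compounds; endpoint luminescence.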
Each line names hits and unclear results; the compound was inactive in the other large screens. Shown are actives, neighbours in structure and some others; about 9.5% of the full set was active somewhere. Unless noted, calls follow the shape of the full dose curve.

CS(=O)(=O)N(Cc1ccccc1Cl)c1ccc(C(=O)NCc2ccccn2)cc1	Pf growth 48h inconclusive, Pf growth 96h 10µM
CCN(CC)c1ccc2nc3ccc(N)cc3[n+](-c3ccccc3)c2c1	RE007 growth inh 22µM, Pf growth 48h 0.29µM, Pf growth 96h inconclusive (no result: NS1 inh)
Cc1ccc(-c2cn3cccc(C)c3n2)cc1	Pf growth 96h inconclusive
CC1(C(=O)NS(=O)(=O)C2CC2)CCCN(C(=O)c2ccco2)C1 (stereo unspecified)	none (no result: Pf growth 48h, SARS PLP yeast, NS1 inh, Pf growth 96h)
O=c1cc(-c2ccccc2)nc2nc[nH]n12	Pf growth 96h 0.29µM (no result: Pf growth 48h)
COc1ccc(NC(=O)N2CCC(n3cnc4ccccc43)CC2)cc1	Pf growth 48h inconclusive
CC1(c2ccc(Cl)cc2)NC(=O)N(CC(=O)NCCC2=CCCCC2)C1=O (stereo unspecified)	Pf growth 96h inconclusive (no result: NS1 inh)
COc1cc(-c2cc(C(=O)Nc3cccc(S(=O)(=O)N(C)C)c3)c3ccccc3n2)cc(OC)c1OC	Pf growth 48h inconclusive, Pf growth 96h inconclusive
Cc1ccc(NC(=O)c2[nH]cnc2C(=O)NN)cc1	none
CN(C)/C=C/C(=O)c1ccc([N+](=O)[O-])c(CS(=O)(=O)c2ccc(Cl)cc2)c1	none
Cc1ccccc1CNC(=O)CCC(=O)N1CCOc2ccc(Cl)cc21	Pf growth 96h inconclusive
Cc1nn(-c2nnc(NC3CCCCC3)nn2)c(C)c1Br	Pf growth 48h inconclusive, Pf growth 96h inconclusive
CC(C)OC(=O)CSc1nnc2c(n1)[nH]c1ccc(F)cc12	Pf growth 48h 5.86µM, Pf growth 96h 13.1µM (no result: NS1 inh)
CN(C)c1ccc(/C=N/N=C(N)N)cc1[N+](=O)[O-]	Pf growth 48h 2.08µM
COc1cc(OC)c(-c2nnc3n(CCc4ccccc4)c(=O)c4ccccc4n23)cc1OC	Pf growth 48h inconclusive, Pf growth 96h inconclusive (no result: RE007 growth inh)
CCc1ccc(NC(=O)CSc2nnc(Cc3cccn3C)n2-c2ccc(F)cc2)cc1	Pf growth 48h 10µM, Pf growth 96h 2.3µM
COCCNC(=O)C1CCC(CNS(=O)(=O)c2ccc3c(c2)CC(C)N3C(=O)C2CC2)CC1 (stereo unspecified)	Pf growth 96h 12µM
CCN(CCn1cccn1)C(=O)c1ccc2nc(Cc3ccc(OC)cc3)oc2c1	Pf growth 96h inconclusive
O/N=C/c1cc(Br)ccc1OCc1ccc(F)cc1	RE007 growth inh 35µM (no result: Pf growth 48h, SARS PLP yeast, NS1 inh, Pf growth 96h)
Cc1cc(Nc2ccccc2C(=O)O)n2ncnc2n1	none (no result: Pf growth 48h, SARS PLP yeast, NS1 inh, Pf growth 96h)
O=C(Nc1ccc(F)c([N+](=O)[O-])c1)c1ccc2c(c1)C(=O)OC2=O	none (no result: RE007 growth inh)
CC(C)C[C@@H](CN1CCC[C@H]1CN1C(=O)C(=O)NC[C@@H]1Cc1ccc(O)cc1)N1C[C@H](Cc2ccc(O)cc2)N(CC2CCCCCC2)C(=O)C1=O	none (no result: Pf growth 48h, SARS PLP yeast, NS1 inh, Pf growth 96h)
O=C(C1=C[C@H](c2coc3ccccc3c2=O)C[C@H](OCc2ccc(CO)cc2)O1)N1CCN(Cc2ccc3c(c2)OCO3)CC1	Pf growth 48h 1.5µM, Pf growth 96h 1.3µM
CC[C@@]12C(=O)N(c3ccc(C)cc3)C(=O)N1[C@H](c1cccc(C)c1)[C@@H]1C(=O)N(Cc3ccccc3)C(=O)[C@@H]12	Pf growth 48h inconclusive, Pf growth 96h inconclusive (no result: NS1 inh)
CC1(C)CC(=O)C2=C(C1)OC(N)=C(C#N)C2c1cccc(OC(=O)c2ccco2)c1 (stereo unspecified)	Pf growth 96h 2.94µM
O=C(CC1SC(=Nc2ccccc2)N(CCO)C1=O)Nc1ccccc1 (stereo unspecified)	Pf growth 48h inconclusive
COCC(C)n1c(C)cc(C(=O)COC(=O)c2ccc3c(c2)NC(=O)CS3)c1C (stereo unspecified)	Pf growth 48h 10.4µM, Pf growth 96h 7.38µM
COn1c(SCc2cccc(Cl)c2)nc2ccccc2c1=O	Pf growth 48h inconclusive, Pf growth 96h 10µM
Cc1ccc(CNC(=O)c2ccc(N3CCC4(CC3)CC(c3ccccc3)=NO4)c(NC(=O)c3cccc(C)c3)c2)cc1	Pf growth 48h 4.1µM, Pf growth 96h inconclusive (no result: NS1 inh)
CCOc1ccc(CCNC(=O)C2CSC3(C)CCC(=O)N23)cc1OCC (stereo unspecified)	Pf growth 48h inconclusive, Pf growth 96h inconclusive
CC(Oc1ccccc1)C(=O)Nc1ccc(S(=O)(=O)N2CCN(C)CC2)cc1 (stereo unspecified)	Pf growth 48h inconclusive, Pf growth 96h 0.066µM (no result: SARS PLP yeast, NS1 inh)
O=C(NN=Cc1cc(Cl)ccc1[N+](=O)[O-])c1ccco1	none (no result: Pf growth 48h, SARS PLP yeast, NS1 inh, Pf growth 96h)
O=C1C=C(Nc2ccc(Cl)cc2)CC(c2ccc(Cl)cc2)C1 (stereo unspecified)	Pf growth 48h 9.3µM, Pf growth 96h inconclusive
Cc1cc(Oc2nc3c(C)cccn3c(=O)c2/C=C(\C#N)S(=O)(=O)c2ccccc2)ccc1Cl	Pf growth 48h inconclusive, Pf growth 96h 2.33µM
CC(=O)n1c(C=Nc2ccc(Cl)cc2)c(O)c2ccccc21	Pf growth 48h 1.47µM, Pf growth 96h inconclusive
C[C@@H](NC(=O)c1[nH]cnc1C(=O)Nc1ccccc1F)c1ccccc1	none (no result: Pf growth 48h, SARS PLP yeast, NS1 inh, Pf growth 96h)
Cc1ccc(C(=O)NCc2ccc(Cl)c(Cl)c2)o1	RE007 growth inh 25.1µM
Cn1c(=O)c2c(nc(N3CCN(c4ccccn4)CC3)n2Cc2ccccc2Cl)n(C)c1=O	Pf growth 48h 9.3µM, Pf growth 96h 13µM
COc1cnc(-c2ccccn2)nc1N(C)C	Pf growth 48h 4.1µM, Pf growth 96h 2.3µM (no result: NS1 inh)
COc1ccccc1NC(=O)c1cc(-c2ccc(OC)c(OC)c2)nc2ccccc12	Pf growth 48h inconclusive
O=C(/C=C/c1ccc(OCCCF)cc1)Nc1ccnc(-c2cccnc2)n1	Pf growth 48h 10.4µM, Pf growth 96h inconclusive (no result: NS1 inh)
Cn1c(SCc2ccc(C#N)cc2)nnc1-c1ccncc1	none
COc1cccc(CNC(=O)c2cc3c(c(-c4cccc(-c5cccc(C#N)c5)c4)n2)[C@H](CCO)N(S(=O)C(C)(C)C)C3)c1 (stereo partly specified)	none (no result: Pf growth 48h, SARS PLP yeast, NS1 inh, Pf growth 96h)
COc1ccc(Cl)cc1N1C(=O)/C(=C\c2sccc2C)N=C1SCC(=O)NC1CC1	Pf growth 96h 9.3µM (no result: Pf growth 48h)
Clc1ccc(CSc2ncnc3c2ncn3[C@@H]2CCCCO2)cc1	none (no result: RE007 growth inh, Pf growth 48h, SARS PLP yeast, Pf growth 96h)
COc1ccc2[nH]c(C)c(CCNCc3cn(C)c4ccccc34)c2c1	Pf growth 48h 8.3µM, Pf growth 96h 5.2µM (no result: NS1 inh)
COCCn1c(SC(C)C(=O)Nc2ccc(N3CCOCC3)cc2)nnc1-c1ccncc1 (stereo unspecified)	none (no result: SARS PLP yeast, NS1 inh)
CC1(C)CC(N2CCCC2)=CC(=[N+]2CCCCC2)C1	Pf growth 48h 0.83µM, Pf growth 96h inconclusive (no result: NS1 inh)
O=c1[nH]c(-c2ccccn2)nc(C(F)(F)F)c1Br	RE007 growth inh inconclusive, Pf growth 48h 5.86µM, Pf growth 96h 7.38µM
CCC(=O)N(CCC1(c2ccccc2OC)CCOC(C(C)C)C1)Cc1ccco1 (stereo unspecified)	Pf growth 48h 10.4µM, Pf growth 96h 10.4µM
CC(=O)O/C(=C1/C[C@H]2[C@@H]3CC=C4C[C@@H](OC(C)=O)CC[C@]4(C)[C@@H]3CC[C@]2(C)C1=O)C(F)(F)F	none (no result: RE007 growth inh, Pf growth 48h, SARS PLP yeast, Pf growth 96h)
Cn1c(=O)c2c(nc(NCc3ccc4c(c3)OCO4)n2Cc2ccc(F)cc2)n(C)c1=O	Pf growth 48h 12µM, Pf growth 96h 13µM
CCOc1cc2c(cc1OCC)-n1cccc1C(c1ccc(F)cc1)NC2 (stereo unspecified)	Pf growth 48h inconclusive
CCN(CC)C(=O)c1cccc(NC(=O)c2ccccc2OCc2c(C)noc2C)c1	Pf growth 48h inconclusive, Pf growth 96h inconclusive (no result: NS1 inh)
CCCC[C@]12Cc3ccccc3C(O1)c1c(cc(-c3ccccc3)oc1=O)O2	Pf growth 48h 0.426µM, Pf growth 96h 1.51µM (no result: RE007 growth inh)
Cc1ccc(S(=O)(=O)NCl)cc1	none (no result: RE007 growth inh, SARS PLP yeast, NS1 inh)
